Data reported in the antibiotic and cytotoxicity screens of Wong et al. (2023).
In all, about 39,000 compounds went through this assay and about 3,300 (8.5%) were called active. The list comes from a sample in which actives are over-represented; it also holds similar structures and randomly drawn compounds.

The compounds below were run on HepG2 (assay: cytotoxicity call (relative viability < 0.9)). Details: 10 µM.

SMILES	cytotoxicity call
C[C@@H]1CCCCO[C@H](CN(C)Cc2ccc(Cl)c(Cl)c2)[C@@H](C)CN([C@@H](C)CO)C(=O)c2cc(NC(=O)Nc3ccccc3)ccc2O1	inactive
COc1cc(C=CC(=O)O)cc(OC)c1OC	inactive
C[C@H](CO)N1C[C@H](C)[C@@H](CN(C)CC2CCCCC2)Oc2c(NC(=O)CCCCCC(=O)Nc3ccccc3N)cccc2C1=O	inactive
COc1ccc(NC(=O)Nc2ccc3c(c2)C(=O)N([C@H](C)CO)C[C@H](C)[C@@H](CN(C)S(=O)(=O)c2ccc(F)cc2)OCCCC[C@H](C)O3)cc1	inactive
C[C@@H]1CN([C@@H](C)CO)C(=O)c2cc(NC(=O)Nc3ccc4c(c3)OCO4)ccc2O[C@H]1CN(C)Cc1ccc(-c2ccccc2)cc1	active
CO[C@H]1CN(C)C(=O)c2cc(NC(=O)Nc3ccccc3)ccc2OC[C@@H](C)N(C(=O)CN(C)C)C[C@@H]1C	inactive
C[C@H]1CN([C@@H](C)CO)C(=O)c2cccc(NS(=O)(=O)c3cn(C)cn3)c2O[C@@H]1CN(C)S(=O)(=O)c1ccc(Cl)cc1	inactive
C[C@H]1CN([C@@H](C)CO)C(=O)Cc2cc(NC(=O)Nc3cccc4ccccc34)ccc2O[C@@H]1CN(C)Cc1ccccc1	inactive
O=C(C[C@H]1C=C[C@@H](NC(=O)CN2CCOCC2)[C@H](CO)O1)NCCc1ccccc1	inactive
C[C@H](CO)N1C[C@H](C)[C@H](CN(C)Cc2ccc(C(=O)Nc3ccccc3N)cc2)Oc2ccc(NC(=O)Nc3ccc(C(F)(F)F)cc3)cc2CC1=O	active
C[C@@H]1CCCCO[C@@H](CN(C)Cc2ccc(C(=O)Nc3ccccc3N)cc2)[C@@H](C)CN([C@H](C)CO)C(=O)c2cc(NC(=O)CCC(F)(F)F)ccc2O1	inactive
COc1ccc(NC(=O)N(C)C[C@H]2OCCCC[C@@H](C)Oc3ccc(NC(=O)Nc4ccccc4)cc3C(=O)N([C@H](C)CO)C[C@@H]2C)cc1	active
O=C(C[C@@H]1CC=CC[C@H](NC(=O)OCC2c3ccccc3-c3ccccc32)C(=O)O[C@@H](c2ccccc2)CNC1=O)N[C@@H](CO)Cc1ccccc1	inactive
O=C(CCCCCCC(=O)Nc1ccc(C(=O)NCCOCCOCCNC(=O)c2ccc(NC(=O)CCCCCCC(=O)NO)cc2)cc1)NO	inactive
C[C@H]1CCCCO[C@H](CN(C)C(=O)Nc2ccc(C(F)(F)F)cc2)[C@@H](C)CN([C@@H](C)CO)C(=O)c2cc(NC(=O)c3ccccc3)ccc2O1	inactive
Cc1cc(=O)oc2cc(O)c(O)cc12	inactive
C[C@@H]1CCCCO[C@H](CN(C)S(=O)(=O)c2ccccc2)[C@H](C)CN([C@@H](C)CO)C(=O)c2cc(NC(=O)c3ccccc3)ccc2O1	inactive
C[C@H](CO)N1C[C@H](C)[C@H](CN(C)Cc2ccc(-c3ccccc3)cc2)Oc2c(NS(=O)(=O)c3ccc(Cl)cc3)cccc2C1=O	inactive
C[C@H](CO)N1C[C@H](C)[C@H](CN(C)Cc2ccncc2)Oc2ccc(NC(=O)CCCN(C)C)cc2C1=O	inactive
C[C@@H]1CCCCO[C@@H](CN(C)CC2CC2)[C@H](C)CN([C@H](C)CO)C(=O)c2cc(NS(C)(=O)=O)ccc2O1	inactive
Cc1ccc(S(=O)(=O)N(C)C[C@H]2Oc3cc(C#Cc4ccccc4)ccc3S(=O)(=O)N([C@@H](C)CO)C[C@@H]2C)cc1	inactive
C[C@@H]1CN([C@H](C)CO)C(=O)Cc2cc(NS(C)(=O)=O)ccc2O[C@@H]1CN(C)S(C)(=O)=O	inactive
COc1ccc(NC(=O)N(C)C[C@@H]2OCCCC[C@H](C)Oc3ccc(NC(=O)Nc4ccc5c(c4)OCO5)cc3C(=O)N([C@H](C)CO)C[C@@H]2C)cc1	inactive

SMILES	cytotoxicity call
Cc1cc(C(=O)Nc2cccc3c2O[C@H](CN(C)C(=O)Nc2ccc4c(c2)OCO4)[C@H](C)CN([C@@H](C)CO)C3=O)n(C)n1	inactive
CCCNC(=O)C[C@H]1CC[C@@H]2[C@H](COc3ccc(NC(=O)c4ccc5c(c4)OCO5)cc3C(=O)N2C)O1	inactive
Cc1noc(C)c1S(=O)(=O)Nc1ccc2c(c1)C(=O)N([C@H](C)CO)C[C@H](C)[C@H](CN(C)C(=O)Nc1ccccc1)OCCCC[C@H](C)O2	inactive
CCOC(=O)N(C)C[C@@H]1OCc2cn(nn2)CCCC(=O)N([C@@H](C)CO)C[C@@H]1C	inactive
COc1ccccc1S(=O)(=O)N(C)C[C@@H]1Oc2cc(C#CCC(C)C)ccc2S(=O)(=O)N([C@H](C)CO)C[C@@H]1C	active
COc1ccc(CN(C)C[C@@H]2OCCCC[C@H](C)Oc3ccc(NC(=O)Nc4ccc5c(c4)OCO5)cc3C(=O)N([C@H](C)CO)C[C@@H]2C)cc1	inactive
C[C@@H]1CN([C@@H](C)CO)C(=O)Cc2cc(NC(=O)Nc3ccc(C(F)(F)F)cc3)ccc2O[C@H]1CN(C)Cc1ccc(Oc2ccccc2)cc1	inactive
C=CCC[C@H](Cc1ccc(F)cc1)C(=O)OC[C@@H](NC(=O)[C@@H](CC=C)CC(=O)N[C@@H](CO)Cc1ccccc1)C(C)(C)C	active
C[C@@H]1CN([C@H](C)CO)C(=O)c2cc(NS(=O)(=O)c3cccs3)ccc2O[C@@H](C)CCCCO[C@H]1CN(C)Cc1ccc(C(F)(F)F)cc1	active
Cc1ccc(S(=O)(=O)Nc2cccc3c2O[C@H](CN(C)Cc2ccc(-c4ccccc4)cc2)[C@@H](C)CN([C@H](C)CO)C3=O)cc1	inactive
C[C@@H]1CN([C@@H](C)CO)C(=O)c2cccc(NS(=O)(=O)c3cccs3)c2O[C@H]1CN(C)Cc1ccc(-c2ccccc2)cc1	inactive
NCCC(=O)N1c2ccccc2Sc2ccccc21	inactive
C=CC(C1=CC(=O)C(OC)=CC1=O)c1ccc(O)cc1 (stereo not drawn)	active
C[C@H](CO)N1C[C@H](C)[C@@H](CN(C)S(=O)(=O)c2ccc(F)cc2)Oc2ccc(NC(=O)Cn3cnnn3)cc2CC1=O	inactive
NCCC(=O)N[C@@H](Cc1cnc[nH]1)C(=O)O.[Zn+3]	inactive
C[C@H]1CCCCO[C@H](CN(C)C(=O)Nc2cccc3ccccc23)[C@@H](C)CN([C@@H](C)CO)C(=O)c2cc(NS(=O)(=O)c3cccs3)ccc2O1	active
C[C@H](CO)N1C[C@H](C)[C@H](CN(C)Cc2ccccc2)OCCCC[C@H](C)Oc2ccc(NS(=O)(=O)c3cccs3)cc2C1=O	inactive
C[C@@H]1CN([C@@H](C)CO)C(=O)CCCn2nncc2CO[C@@H]1CN(C)C(=O)Nc1ccc(C(F)(F)F)cc1	inactive
CN(C)CCCNC(=O)C[C@H]1CC[C@H]2[C@@H](COC[C@H](O)CN2S(=O)(=O)c2ccc(F)cc2)O1	inactive
C[C@@H]1CN([C@@H](C)CO)C(=O)c2ccccc2-c2ccccc2CO[C@@H]1CN(C)C(=O)Nc1ccc(-c2ccccc2)cc1	inactive
C[C@@H]1CN([C@@H](C)CO)C(=O)Cc2cc(NC(=O)Cc3ccccc3)ccc2O[C@@H]1CN(C)Cc1ccc(-c2ccccc2)cc1	active
COc1ccc([Si](C)(C)[C@H]2[C@H](CCO)O[C@@]3(C(=O)N(Cc4cccc(N5CCCCC5=O)c4)c4ccccc43)[C@@H]2C)cc1	inactive
